Measurements published in article PMC4336329 (PLoS ONE, 2015).
Among all 310,000 compounds or so, about 14,000 (4.5%) showed an effect of 50% or more. The effect is printed as a negative number. This is one part of a sample in which strong results are shown more often than they occur.

target: human ether-à-go-go-related gene (hERG) potassium channel (human, UniProt Q12809); test: primary screen, population patch clamp on CHO cells stably expressing hERG; higher = less effect of the substance
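Note: peak tail current of the secondary pulse compared with the same well before compound.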

human ether-à-go-go-related gene (hERG) potassium channel, sequence (Q12809 whole entry, looked up): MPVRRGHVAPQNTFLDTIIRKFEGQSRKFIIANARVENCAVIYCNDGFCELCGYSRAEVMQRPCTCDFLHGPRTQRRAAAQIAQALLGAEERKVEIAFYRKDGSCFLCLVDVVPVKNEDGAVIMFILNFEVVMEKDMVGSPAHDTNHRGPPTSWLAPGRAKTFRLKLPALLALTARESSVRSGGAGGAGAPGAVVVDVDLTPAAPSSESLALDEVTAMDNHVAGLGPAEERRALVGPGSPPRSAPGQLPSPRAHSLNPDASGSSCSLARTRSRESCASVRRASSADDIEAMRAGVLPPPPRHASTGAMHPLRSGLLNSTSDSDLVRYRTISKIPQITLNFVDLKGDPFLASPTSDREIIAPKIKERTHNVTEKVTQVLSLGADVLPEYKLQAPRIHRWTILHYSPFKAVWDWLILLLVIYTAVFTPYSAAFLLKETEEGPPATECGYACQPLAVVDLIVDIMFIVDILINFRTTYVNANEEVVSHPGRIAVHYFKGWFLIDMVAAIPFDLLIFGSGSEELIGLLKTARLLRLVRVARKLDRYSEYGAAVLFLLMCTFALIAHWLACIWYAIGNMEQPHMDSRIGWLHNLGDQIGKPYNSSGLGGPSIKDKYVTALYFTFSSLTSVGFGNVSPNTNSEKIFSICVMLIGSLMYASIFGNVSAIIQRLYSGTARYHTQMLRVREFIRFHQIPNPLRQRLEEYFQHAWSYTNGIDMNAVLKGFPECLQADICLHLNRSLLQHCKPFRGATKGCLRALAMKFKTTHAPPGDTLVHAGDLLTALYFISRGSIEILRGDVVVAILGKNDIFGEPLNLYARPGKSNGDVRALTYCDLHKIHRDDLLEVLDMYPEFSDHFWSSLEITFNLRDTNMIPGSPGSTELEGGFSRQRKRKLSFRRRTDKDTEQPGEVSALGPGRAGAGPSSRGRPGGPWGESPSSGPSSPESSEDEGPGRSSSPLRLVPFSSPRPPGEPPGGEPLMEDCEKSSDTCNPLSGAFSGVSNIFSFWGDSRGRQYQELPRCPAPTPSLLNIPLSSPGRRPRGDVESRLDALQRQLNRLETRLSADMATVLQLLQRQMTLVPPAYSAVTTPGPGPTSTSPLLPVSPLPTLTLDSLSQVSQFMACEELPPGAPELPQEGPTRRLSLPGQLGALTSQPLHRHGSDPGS

| Compound | hERG current change (%, negative = inhibition) at 10uM |
| --- | --- |
| CCNC(=S)N/N=C(\C)c1cccc([N+](=O)[O-])c1 | -45.9% |
| COc1ccc(NC(=O)C/C(C)=N/NC(=O)COc2ccc(OC)cc2)cc1 | -18.8% |
| CC1(C)CC(NC(=O)c2ccc(-c3ccc([N+](=O)[O-])cc3)o2)CC(C)(C)N1 | -49% |
| OC(CNCCCCNCC(O)C(F)(F)F)C(F)(F)F (centres unmarked) | 19.8% |
| Cc1ccc(C2CC(=O)N3CN(c4ccc(Br)cc4)CSC3=C2C#N)o1 (centres unmarked) | 11.1% |
| Cl.O=C1c2ccccc2C(=O)N1CC#CCN1CCN(C2CCCCC2)CC1 | -40.8% |
| C=CCSc1nnc2c(n1)OC(c1ccco1)Nc1ccccc1-2 (centres unmarked) | -7.61% |
| CCOc1ccccc1N1CCN(CC(=O)Nc2ccccc2C(=O)NC2CC2)CC1 | -70.2% |
| Cn1c(SCC(=O)N/N=C/C=C\c2ccccc2[N+](=O)[O-])nc2ccccc21 | 10.4% |
| Cc1c(C(=O)NNC(=O)c2ccncc2)oc2ccccc12 | -5.92% |
| COc1ccc(CN2CCN(C(=O)c3ccc(F)cc3)CC2)c(OC)c1.O=C(O)C(=O)O | -44.3% |
| CCOCCCn1c(=NC(C)=O)c(C#N)cc2c(=O)n3ccccc3nc21 | -15.4% |
| Clc1ccc(SCc2cn3ccccc3n2)cc1 | -18.1% |
| COc1c(C)cccc1C(=O)NCc1ccc2c(c1)OCO2 | -2.64% |
| Cc1ccc(-n2c(C)cc(C(=O)COC(=O)C3=NNC(=O)CC3)c2C)cc1 | -42.3% |
| COCCCn1c(N)c(C(=O)NCc2ccco2)c2nc3ccccc3nc21 | 4.53% |
| Cc1cc(N/N=C/c2ccccc2O)c2ccccc2n1 | -72.5% |
| CSc1ccc(CN(C)C(=O)CSCC(=O)Nc2ccc(C)cc2)cc1 | -73% |
| Nc1nc(NC(=O)/C=C/c2ccccc2)nn1-c1ccccc1 | -32.6% |
| O=C(Nc1ccccc1Br)C(=O)N1CCCC1 | 3.44% |

| Compound | hERG current change (%, negative = inhibition) at 10uM |
| --- | --- |
| O=C(CN1C(=O)NC2(CCc3ccccc32)C1=O)c1ccc(F)cc1 (centres unmarked) | -57.4% |
| NC(=O)c1c(NC(=O)CSc2nc3c(c(C(F)(F)F)n2)CCc2ccccc2-3)sc2c1CCCC2 | -1.81% |
| COc1ccccc1N1CCN(S(=O)(=O)Cc2ccccc2Cl)CC1 | -2.74% |
| C=CCn1c(Sc2nnc(C)s2)nc2c1c(=O)[nH]c(=O)n2C | 11.2% |
| Cc1ccc(CNC(=O)c2ccc3c(=O)n(CCCN4CCCC4=O)c(=S)[nH]c3c2)cc1 | 6.41% |
| COc1ccc(CN(C(=O)c2ccco2)C2CCS(=O)(=O)C2)cc1 (centres unmarked) | -1.27% |
| CN(CC(=O)Nc1ccc(Cl)cc1)C(=O)c1ccc(-n2cncn2)c([N+](=O)[O-])c1 | -70.3% |
| CC(C)Sc1nc2c([nH]1)c(=N)ncn2Cc1ccccc1 | -5.52% |
| O=C(Cc1ccc([N+](=O)[O-])cc1)N1CCN(Cc2ccc3c(c2)OCO3)CC1 | -45.5% |
| COc1ccccc1CN1CCCCCC1.O=C(O)C(=O)O | 11.5% |
| COc1ccc(S(=O)(=O)N(CC(N)=O)C2CCCCC2)cc1Cl | 4.39% |
| CCN(CC)CCN(C(=O)c1ccc(N2C(=O)CCC2=O)cc1)c1nc2cc3c(cc2s1)OCO3.Cl | -44.6% |
| CC(C)(C)n1nnnc1C(c1ccc(Cl)cc1)N(Cc1cccnc1)Cc1ccco1 (centres unmarked) | -14.7% |
| Cc1ccc(CNC(=O)/C=C/c2ccc(S(=O)(=O)NCc3ccco3)cc2)cc1 | -1.37% |
| CCOc1ccc(N/C(SCc2cccc([N+](=O)[O-])c2)=C(/C#N)C(N)=O)cc1 | -59.1% |
| Cc1ccc(NC(=O)C(Cc2ccccc2)NC(=O)c2ccco2)cc1 (centres unmarked) | -3.13% |
| Cl.O=C(COc1ccc(Cl)cc1)NC1CN2CCC1CC2 (centres unmarked) | -35.1% |
| CC(=O)c1cccc(NC(=O)C(NC(C)C)c2ccccc2)c1 (centres unmarked) | 10.5% |
| CCN(CC(=O)NCc1ccco1)S(=O)(=O)c1ccc(OC)cc1 | 3.31% |
| Cc1c(OCc2ccc([N+](=O)[O-])cc2)ccc2c3c(c(=O)oc12)CCC3 | 0.652% |

| Compound | hERG current change (%, negative = inhibition) at 10uM |
| --- | --- |
| O=C(NC1CC2CCCC(C1)N2Cc1cccs1)N1CCOCC1 (centres unmarked) | -6.2% |
| Cl.c1cc(Nc2ncnc3sc4c(c23)CCC4)ccn1 | 19.3% |
| Cc1ccc(-c2cc(-c3cccs3)[nH]n2)c(O)c1 | 1.75% |
| O=C(Nc1ccc(O)c(-c2nc3ccccc3s2)c1)c1cccs1 | -9.79% |
| COc1ccccc1CN1CCN(Cc2ccc(Cl)cc2)CC1.O=C(O)C(=O)O | -62.5% |
| O=C(CN1C(=O)NC2(CCc3ccccc32)C1=O)NCCc1ccccc1 (centres unmarked) | -6.43% |
| N#Cc1cccc(Nc2c3c(nc4ccccc24)CCCC3)c1 | -74.8% |
| CCOC(=O)c1c(NC(=O)c2nn(CC)cc2Br)sc2c1CCCCC2 | 8.6% |
| O=C(NCc1cn2ccsc2n1)c1c(F)cccc1Cl | 7.32% |
| FC(F)(F)c1cnc(N2CCC(=NOCc3ccc(Cl)cc3)CC2)c(Cl)c1 | 29.6% |
| Cc1ccc(OCCOCCNC(C)C)c(Br)c1.O=C(O)C(=O)O | -18.3% |
| N#CCCN(Cc1ccccc1)S(=O)(=O)c1cccs1 | -16.5% |
| O=C(c1cc(=O)[nH]c2ccc(Br)cc12)N1CCC2(CC1)OCCO2 | 12.6% |
| O=S(=O)(c1ccc2c(c1)nc(COc1ccc(Cl)cc1)n2CC1CCCO1)N1CCOCC1 (centres unmarked) | -65.2% |
| Cn1c(SCC(=O)OCc2ccccc2)nnc1-c1ccco1 | 0.0583% |
| O=C(Nc1ccccc1)c1ccc(-c2ccc([N+](=O)[O-])cc2)o1 | 4.73% |
| COc1cc2c(cc1OC)C(C(=O)N1CCN(c3ccccn3)CC1)C(c1cccs1)N(C)C2=O (centres unmarked) | -38% |
| CCN1CCN(C(=O)c2cc(-c3cccnc3)nc3ccc(Br)cc23)CC1 | -28.5% |
| O=C1CC(=O)N(CCc2ccc(F)cc2)C(=O)N1 | 9.33% |
